We go through 21 compounds from PubChem BioAssay (NCATS).

Values joined by “and” are separate entries in the source; they are usually repeats but may differ in a detail not shown here. Identical values can stand only once. Results filed as inconclusive are left out. Active and inactive are the calls of the source. The call rests on the fitted dose curve.

A short description of assay [1]: Primary qHTS for inhibitors of SARS-S pseudo-typed particle cell entry (AID 1479145). Further: nearly all actives have a fitted effect of over 45% in size. On activity change, negative = inhibition: on the % scale 0 is the no-effect control and ±100 the full control effect. The following applies: SARS-S pseudotyped particle cell entry, luciferase reporter; series mostly up to 57.1 µM. (In qHTS, concentration-response curves come from the screen itself.)
The nature of assay [2]: Primary qHTS for Huh7 cytotoxicity: counterscreen for inhibitors of MERS-S pseudotyped particle cell entry (AID 1479147). On activity change, negative = cytotoxicity: on the % scale 0 is the no-effect control and ±100 the full control effect. The following applies: cell viability read-out; series mostly up to 57.1 µM.
Assay [3] in a line: Primary qHTS for inhibitors of MERS-S pseudo-typed particle cell entry (AID 1479149). Further: nearly all actives have a fitted effect of over 60% in size. To be noted: MERS-S pseudotyped particle entry, luciferase; series mostly up to 57.1 µM.
Assay [4] in a line: Primary qHTS for Vero E6 cytotoxicity: counterscreen for inhibitors of SARS-S pseudo-typed particle cell entry (AID 1479150). On activity change, negative = cytotoxicity: on the % scale 0 is the no-effect control and ±100 the full control effect. To be noted: cell viability; series mostly up to 57.1 µM.
Assay [5] can be described thus: Cytotoxicity counterscreen for inhibitors of SARS-CoV-2 cell entry (AID 1645845). Further: nearly all actives have a fitted effect of over 50% in size. On activity change, negative = cytotoxicity: on the % scale 0 is the no-effect control and ±100 the full control effect. The following applies: cell viability (SARS-CoV-2 entry assay cells); series mostly up to 57.1 µM. The procedure, abridged:
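After a 15 min room-temperature ATPLite 1step step, luminescence reflected ATP remaining in HEK293-ACE2 cells exposed to compound for 1 h plus 48 h at 37 C, with percent activity set by cell and no-cell controls.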

Assay [6] in a line: Primary qHTS to identify inhibitors of SARS-CoV-2 cell entry (AID 1645846). Further: nearly all actives have a fitted effect of over 45% in size. Further: potency means the concentration at half of the fitted maximal effect. The following applies: SARS-CoV-2 pseudovirus cell entry assay, luminescence; activity change, negative = inhibition: at 57.1 µM (top of the series) unless noted. An outline of the steps: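 Entry measured by luciferase signal 48 h after adding SARS-CoV-2-S pseudotyped MLV particles to HEK293-ACE2 cells preincubated 1 h with compounds. Normalisation: bald particles and spike particles.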

Take `CO[C@H]1/C=C\O[C@@]2(C)Oc3c(C)c(O)c4c(O)c(c5c(nc6cc(C)ccn65)c4c3C2=O)NC(=O)/C(C)=C\C=C/[C@H](C)[C@H](O)[C@@H](C)[C@@H](O)[C@@H](C)[C@H](OC(C)=O)[C@@H]1C`: the Potency entry in assay [1], in assay [2], in assay [3], in assay [4] and in assay [5] was “inactive” throughout. In addition, the activity change, negative = inhibition in assay [6] was -25.8%.

On to `CCOc1ccc(Cc2cc([C@@]34OC[C@@](CO)(O3)[C@@H](O)[C@H](O)[C@H]4O)ccc2Cl)cc1`, for which the Potency result in assay [1], in assay [2], in assay [3], in assay [4] and in assay [5] was “inactive” each time. Besides, the activity change, negative = inhibition in assay [6] was -29.2%.

`CC(C)C[C@H](NC(=O)[C@@H](COC(C)(C)C)NC(=O)[C@H](Cc1ccc(O)cc1)NC(=O)[C@H](CO)NC(=O)[C@H](Cc1c[nH]c2ccccc12)NC(=O)[C@H](Cc1cnc[nH]1)NC(=O)[C@@H]1CCC(=O)N1)C(=O)N[C@@H](CCCN=C(N)N)C(=O)N1CCC[C@H]1C(=O)NNC(N)=O`: the Potency result in assay [1], in assay [2], in assay [3], in assay [4] and in assay [5] was “inactive” in each case. Besides, in assay [6], the activity change, negative = inhibition is -11.8% [at 27.1 µM].

Take `CCC(=O)Oc1ccc2c(c1)CC[C@@H]1[C@H]2CC[C@]2(C)[C@@H](OC(=O)CC)CC[C@@H]12`: the Potency result in assay [1], in assay [2], in assay [3], in assay [4] and in assay [5] was “inactive” each time.

Turning to `CN[C@H]1C[C@@H](N)[C@H](O)[C@@H](O[C@@H]2O[C@H](CO)[C@H](O)[C@@H]3OC4(O[C@H]23)O[C@H]([C@@H](N)CO)[C@H](O)[C@H](O)[C@H]4O)[C@@H]1O` (some centres undefined), the Potency entry in assay [1], in assay [2], in assay [3], in assay [4] and in assay [5] was “inactive” each time. Moreover, the Potency in assay [6] was 17.8 µM (active).

Take `COC(=S)NCCn1c([N+](=O)[O-])cnc1C`: the Potency result in assay [1], in assay [2], in assay [3], in assay [4] and in assay [5] was “inactive” throughout. Also, in assay [6], the activity change, negative = inhibition is -22.7%.

For `CNC(=O)C[C@@H](N)C(=O)N[C@@H](C(=O)N[C@@H]1C(=O)N2[C@@H]1SC(C)(C)[C@@H]2C(=O)O)c1ccc(O)cc1`, the Potency entry in assay [1], in assay [2], in assay [3], in assay [4] and in assay [5] was “inactive” in each case. Further, the activity change, negative = inhibition in assay [6] is -19.8%.

For the compound `NCCCC[C@H](NC(=O)[C@@H]1CCCN1C(=O)[C@@H]1CSSC[C@H](N)C(=O)N[C@@H](Cc2ccccc2)C(=O)N[C@@H](Cc2ccccc2)C(=O)N[C@@H](CCC(N)=O)C(=O)N[C@@H](CC(N)=O)C(=O)N1)C(=O)NCC(N)=O`, the Potency entry in assay [1], in assay [2], in assay [3], in assay [4] and in assay [5] was “inactive” throughout. Besides, the activity change, negative = inhibition in assay [6] is -27.3%.

Take `CCCCC(CC)COC(=O)CC(C(=O)OCC(CC)CCCC)S(=O)(=O)O` (centres undefined): the Potency entry in assay [1], in assay [2], in assay [3], in assay [4] and in assay [5] was “inactive” each time.

With `O=S(O)CNc1ccc(S(=O)(=O)c2ccc(NCS(=O)O)cc2)cc1`, the Potency entry in assay [1], in assay [2], in assay [3], in assay [4] and in assay [5] was “inactive” in each case. In addition, the activity change, negative = inhibition in assay [6] was 3.29%.

Take `CCCCCCCCCCCCCCCC(=O)OCC(=O)[C@@]1(O)[C@H](C)C[C@H]2[C@@H]3CCC4=CC(=O)C=C[C@]4(C)[C@@]3(F)[C@@H](O)C[C@@]21C`: the Potency result in assay [1], in assay [2], in assay [3], in assay [4] and in assay [5] was “inactive” in each case. Besides, the activity change, negative = inhibition in assay [6] is 3.26%.

For the compound `Cc1ncc(C[n+]2csc(CCOP(=O)(O)OP(=O)(O)O)c2C)c(N)n1`, the outcome in assay [1], in assay [2] and in assay [3] was “inactive [at 0.573 µM]” each time. Further, the values for the activity change, negative = cytotoxicity in assay [4] and in assay [5] were -14.9% [at 0.573 µM] (inactive) and 3.84% [at 0.702 µM] (inactive), respectively. In assay [6], the activity change, negative = inhibition was -1.65% [at 0.702 µM].

As for `O=C(CCc1ccc(O)cc1)c1c(O)cc(O)cc1O[C@@H]1O[C@H](CO)[C@@H](O)[C@H](O)[C@H]1O`, the Potency result in assay [1], in assay [2], in assay [3], in assay [4] and in assay [5] was “inactive” each time. In assay [6], the activity change, negative = inhibition was 0.14% and -17.3%.

Regarding `CN1C(=O)[C@]23C[C@H]4C(C)(C)[C@]5(CNc6c5ccc5c6OC=CC(C)(C)O5)C[C@@]41CN2CC[C@@]3(C)O`, the Potency result in assay [1], in assay [2], in assay [3], in assay [4], in assay [5] and in assay [6] was “inactive” each time.

With `C[C@@H]1O[C@@H](O[C@@H]2/C=C/C=C/C=C\C=C\C[C@H](C)OC(=O)/C=C/[C@H]3O[C@@H]3C[C@H](O)C[C@]3(O)C[C@@H](O)[C@@H](C(=O)O)[C@H](C2)O3)[C@H](O)[C@H](N)[C@@H]1O`, the activity change, negative = inhibition in assay [1] was -7.42% [at 11.4 µM] (inactive); in assay [6] it was -12.9% [at 11.3 µM]. Besides, the activity change, negative = cytotoxicity in assay [2] is 0.894% [at 11.4 µM] (inactive); in assay [4], -4.87% [at 11.4 µM] (inactive); in assay [5] it was 1.93% [at 11.3 µM] (inactive). Further, the outcome in assay [3] was “inactive [at 11.4 µM]”.

Turning to `O=C(O)C1CCc2cc(C3CCCCC3)c(Cl)cc21` (centres undefined), the Potency result in assay [1], in assay [2], in assay [3], in assay [4] and in assay [5] was “inactive” throughout. For the same compound, the activity change, negative = inhibition in assay [6] is -32.2%.

For `Cc1cc(=O)c(C(=O)N[C@@H](C(=O)N[C@@H]2C(=O)N3C(C(=O)O)=C(CSc4nnnn4C)CS[C@H]23)c2ccc(O)cc2)c[nH]1`, the Potency result in assay [1], in assay [2], in assay [3], in assay [4] and in assay [5] was “inactive” throughout. In assay [6], the activity change, negative = inhibition was -20.7%.

Take `CCOC(=O)CN[C@@H](C(=O)N1CC[C@H]1C(=O)NCc1ccc(/C(N)=N/O)cc1)C1CCCCC1`: the Potency result in assay [1], in assay [2], in assay [3], in assay [4] and in assay [5] was “inactive” in each case. Further, the activity change, negative = inhibition in assay [6] was -19.7%.

`C=CCOc1ccc(CC(=O)O)cc1Cl`: the Potency entry in assay [1], in assay [2], in assay [3], in assay [4] and in assay [5] was “inactive” throughout. In addition, the activity change, negative = inhibition in assay [6] was -9.87% [at 114 µM].

Turning to `O=P(O)(O)C(O)(Cc1cnc2ccccn12)P(=O)(O)O`, the outcome is “inactive [at 0.573 µM]” in assay [1]; “inactive [at 0.573 µM]” in assay [2]; “inactive [at 0.573 µM]” in assay [4]; “inactive [at 0.702 µM]” in assay [5]; “inactive [at 0.702 µM]” in assay [6]. In assay [3], the activity change, negative = inhibition was -0.315% [at 0.573 µM] (inactive).

Regarding `OCC1OC(c2ccc(Cl)c(Cc3ccc(OC4CCOC4)cc3)c2)C(O)C(O)C1O` (centres undefined), the Potency result in assay [1], in assay [2], in assay [3], in assay [4] and in assay [5] was “inactive” each time. For the same compound, the activity change, negative = inhibition in assay [6] is -20.7%.
